Measured values as given in PubChem BioAssay (NCATS).
Values joined by “and” are separate entries in the source; they are usually repeats but may differ in a detail not shown here. Identical values can stand only once. Results filed as inconclusive are left out. Entries that show only a call come without a potency. Active and inactive are the calls of the source. Unless noted, calls come from the whole dose curve; as a rule, active = well fitted curve in the direction sought with a large enough effect; inconclusive = small, poorly fitted or top-dose-only effect, or another doubt; inactive = no such curve, though single readings can be large; an effect the other way counts as inactive or inconclusive.

What was measured:
[1] = Primary qHTS for inhibitors of nuclear receptor binding SET domain protein 2 (NSD2) in an isogenic RCH-ACV NSD2 p.E1099K mutant (9B) (AID 1645876); note: nearly all actives have a fitted effect of over 70% in size; note: potency is the fitted concentration of half-maximal effect
[2] = Primary qHTS for inhibitors of nuclear receptor binding SET domain protein 2 (NSD2) in an RCH-ACV wild type WT cells (2C) (AID 1645877); note: nearly all actives have a fitted effect of over 70% in size; note: potency is the fitted concentration of half-maximal effect
[3] = NCATS anti-infectives library activity on HEK293 viability as a counter-qHTS vs the C. elegans viability qHTS (AID 1745854);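 note: HEK293 cells exposed to compounds for 24 hr before the viability read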
Method in brief: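 Compound titrations (final up to 41.7 uM) were incubated with HEK293 cells for 24 hr at 37C under 5% CO2. Viable cells were quantified with CellTiter-Glo after 10 min at ambient temperature.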

[4] = NCATS anti-infectives library activity on the primary C. elegans qHTS viability assay (AID 1745855; calls by dose curve); conditions: C. elegans worm area imaging, day 7; at 41.8 µM (top of the series)
Method in brief: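 Titration-based screen in worms: eggs hatched overnight in M9, L1 larvae fed TOP10 capsules in S medium with compound, incubated 21 °C for 7 days; fluorescent objects gated by size and intensity at days 0, 3 and 7.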

[5] = target: Rap guanine nucleotide exchange factor 3 (Homo sapiens) (UniProt O95398); experiment: Confirmatory qHTS for agonist of cAMP-regulated guanine nucleotide exchange factor 3 (EPAC1) (AID 1645881);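 note: EPAC1 catalysed release of BODIPY-GDP from Rap1B seen as fluorescence loss; nearly all actives have a fitted effect of over 75% in size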
[6] = target: Rap guanine nucleotide exchange factor 4 (Homo sapiens) (UniProt Q8WZA2); experiment: Confirmatory qHTS for agonist of cAMP-regulated guanine nucleotide exchange factor 4 (EPAC2) (AID 1645884);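 note: nucleotide exchange releases bodipy-GDP from Rap1 and this lowers its fluorescence; nearly all actives have a fitted effect of over 65% in size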
[7] = target: Rap guanine nucleotide exchange factor 4 (Homo sapiens) (UniProt Q8WZA2); experiment: Confirmatory qHTS for antagonist of cAMP-regulated guanine nucleotide exchange factor 4 (EPAC2) (AID 1645885); note: nearly all actives have a fitted effect of over 25% in size; note: potency is the fitted concentration of half-maximal effect
[8] = target: Rap guanine nucleotide exchange factor 3 (Homo sapiens) (UniProt O95398); experiment: Counterscreen qHTS for antagonist of cAMP-regulated guanine nucleotide exchange factor 3 (EPAC1) (AID 1645888)
Method in brief: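 Rap1B-BODIPY-GDP 250 nM + GDP 50 uM; cpds 7-pt, final 9.74 nM–152 uM (activator mode) or from 7.32 nM upwards (inhibitor mode); RT; FI 480/540 nm at 5 and 30 min, then ± cAMP, reread.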

[9] = Viability counterscreen for antagonist of constitutive androstane receptor (CAR) against the NCATS DSHEA and TCM libraries (AID 1794837);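 note: compound exposure lasted 24 h before viability reading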
Method in brief: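 Fluorescence from CellTiter-Fluor reports live-cell protease activity in HepG2-CYP2B6-hCAR cells treated for 24 h with substances alongside 48 uM CITCO.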

[10] = Viability counterscreen for agonist of constitutive androstane receptor (CAR) against the NCATS DSHEA and TCM libraries (AID 1794838);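 note: cells exposed to compound for 24 h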
Method in brief: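 In agonist mode, PK11195 is added at 0.75 uM final to HepG2-CYP2B6-hCAR cells dosed with test substances. Cultures incubate 24 h at 37C before a protease-based fluorogenic viability readout.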

[11] = HepG2 viability counterscreen (readout 2: ATP content) against the NCATS DSHEA and TCM libraries (AID 1794840);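 note: HepG2 cells exposed to substances for about 24 h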
Method in brief: (§1)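 Cytotoxicity was assessed in HepG2 cells plated at 1,000 cells/well and exposed for about 24 hours to a concentration series. Protease activity and ATP content were measured sequentially in each well.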

[12] = HepG2 viability counterscreen (readout 1: protease activity) against the NCATS DSHEA and TCM libraries (AID 1794841);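 note: cells exposed to compounds for about 24 h before the protease read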
Method in brief: as §1

[13] = target: Catechol O-methyltransferase (Homo sapiens) (UniProt P21964); experiment: Confirmatory Screen for Target Class Profiling of Small Molecule Inhibitors of Methyltransferases (AID 1745852; calls by dose curve); conditions: MTase-Glo luminescence, SAH detection, recombinant enzyme; measured here: COMT max response; stronger effect = lower value
[14] = target: Guanidinoacetate N-methyltransferase (Homo sapiens) (UniProt Q14353); experiment: as above; conditions: activity change, negative = inhibition: at 57.3 µM (top of the series) unless noted
[15] = target: Nicotinamide N-methyltransferase (Homo sapiens) (UniProt P40261); experiment: as above; conditions: MTase-Glo luminescence, SAH detection, recombinant enzyme; measured here: NNMT max response; stronger effect = lower value
[16] = target: Phenylethanolamine N-methyltransferase (Homo sapiens) (UniProt P11086); experiment: as above; conditions: MTase-Glo luminescence, SAH detection, recombinant enzyme; measured here: PNMT max response; stronger effect = lower value
[17] = target: Nuclear receptor subfamily 1 group I member 3 (Homo sapiens) (UniProt Q14994); experiment: Primary qHTS for agonist of constitutive androstane receptor (CAR) against the NCATS DSHEA and TCM libraries (AID 1794839);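 note: HepG2 cells expressing human CAR with a CYP2B6 reporter plus PK11195 antagonist; luciferase reporter luminescence read with ONE-Glo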
Method in brief: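 Cells stably carrying hCAR and a CYP2B6 reporter (HepG2 background) are seeded and allowed 5 h to adhere. Substances at multiple concentrations are added alongside 0.75 µM PK11195, and luciferase signal is measured after 24 h.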

[18] = target: Rap guanine nucleotide exchange factor 3 (Homo sapiens) (UniProt O95398); experiment: Confirmatory qHTS for antagonist of cAMP-regulated guanine nucleotide exchange factor 3 (EPAC1) (AID 1645880); conditions: EPAC1 Rap1B-BODIPY-GDP exchange, fluorescence; note: potency is the fitted concentration of half-maximal effect; nearly all actives have a fitted effect of over 55% in size
Method in brief: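 Released BODIPY-GDP fluoresces less than Rap1-bound BODIPY-GDP; the signal is followed at 480/540 nm at 5-min intervals over 30 min, after 5 min at room temperature. Reactions contain 100 nM EPAC1, 250 nM RAP1B-BODIPY-GDP and 50 uM GDP; results are normalized to ATA and DMSO.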

Sequence of Phenylethanolamine N-methyltransferase (Homo sapiens) (P11086 whole entry, looked up): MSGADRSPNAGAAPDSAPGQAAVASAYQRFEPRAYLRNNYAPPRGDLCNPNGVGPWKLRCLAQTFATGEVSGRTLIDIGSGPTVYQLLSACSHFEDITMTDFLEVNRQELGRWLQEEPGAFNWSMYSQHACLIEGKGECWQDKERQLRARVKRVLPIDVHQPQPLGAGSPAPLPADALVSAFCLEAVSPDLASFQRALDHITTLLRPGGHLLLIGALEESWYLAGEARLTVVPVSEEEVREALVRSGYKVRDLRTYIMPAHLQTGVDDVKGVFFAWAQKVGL
Sequence of Catechol O-methyltransferase (Homo sapiens) (P21964 whole entry, looked up): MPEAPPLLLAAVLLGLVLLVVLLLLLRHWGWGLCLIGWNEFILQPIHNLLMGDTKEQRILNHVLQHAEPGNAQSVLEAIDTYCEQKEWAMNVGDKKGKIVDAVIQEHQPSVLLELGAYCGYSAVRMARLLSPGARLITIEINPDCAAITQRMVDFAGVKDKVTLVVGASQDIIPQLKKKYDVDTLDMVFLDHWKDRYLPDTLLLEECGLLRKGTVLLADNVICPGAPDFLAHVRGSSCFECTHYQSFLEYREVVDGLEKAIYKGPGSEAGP
Sequence of Nicotinamide N-methyltransferase (Homo sapiens) (P40261 whole entry, looked up): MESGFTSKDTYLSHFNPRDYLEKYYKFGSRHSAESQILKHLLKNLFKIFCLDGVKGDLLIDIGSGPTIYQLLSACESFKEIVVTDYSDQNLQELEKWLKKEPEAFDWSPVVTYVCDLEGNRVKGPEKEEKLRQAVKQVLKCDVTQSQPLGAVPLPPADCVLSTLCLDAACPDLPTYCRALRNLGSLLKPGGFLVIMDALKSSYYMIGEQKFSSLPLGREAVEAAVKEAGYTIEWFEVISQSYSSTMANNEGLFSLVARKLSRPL
Sequence of Rap guanine nucleotide exchange factor 4 (Homo sapiens) (Q8WZA2 whole entry, looked up): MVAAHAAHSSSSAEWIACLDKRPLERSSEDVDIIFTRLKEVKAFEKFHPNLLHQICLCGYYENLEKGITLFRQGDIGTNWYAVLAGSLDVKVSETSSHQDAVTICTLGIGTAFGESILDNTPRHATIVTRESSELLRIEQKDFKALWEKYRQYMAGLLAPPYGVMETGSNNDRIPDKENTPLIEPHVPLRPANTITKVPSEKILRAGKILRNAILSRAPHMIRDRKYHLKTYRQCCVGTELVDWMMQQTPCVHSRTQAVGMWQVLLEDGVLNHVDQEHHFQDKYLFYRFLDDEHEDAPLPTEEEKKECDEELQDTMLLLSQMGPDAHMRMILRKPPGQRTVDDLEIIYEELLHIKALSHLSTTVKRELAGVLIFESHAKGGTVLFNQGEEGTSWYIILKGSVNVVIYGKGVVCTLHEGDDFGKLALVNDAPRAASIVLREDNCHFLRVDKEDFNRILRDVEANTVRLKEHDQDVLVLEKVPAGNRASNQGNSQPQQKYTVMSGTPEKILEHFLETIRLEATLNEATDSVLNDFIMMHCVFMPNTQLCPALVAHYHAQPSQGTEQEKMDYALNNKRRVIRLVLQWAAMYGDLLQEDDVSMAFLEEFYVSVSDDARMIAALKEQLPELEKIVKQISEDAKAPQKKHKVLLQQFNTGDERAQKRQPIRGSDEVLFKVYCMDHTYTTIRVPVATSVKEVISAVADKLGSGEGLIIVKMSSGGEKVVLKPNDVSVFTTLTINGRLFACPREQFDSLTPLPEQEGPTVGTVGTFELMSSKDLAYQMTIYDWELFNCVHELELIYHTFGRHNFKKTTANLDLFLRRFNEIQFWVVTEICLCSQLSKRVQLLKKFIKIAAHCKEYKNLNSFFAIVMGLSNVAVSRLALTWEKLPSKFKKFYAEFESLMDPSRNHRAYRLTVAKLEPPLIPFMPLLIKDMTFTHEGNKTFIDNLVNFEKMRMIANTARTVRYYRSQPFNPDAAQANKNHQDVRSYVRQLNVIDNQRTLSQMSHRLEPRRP
Sequence of Rap guanine nucleotide exchange factor 3 (Homo sapiens) (O95398 whole entry, looked up): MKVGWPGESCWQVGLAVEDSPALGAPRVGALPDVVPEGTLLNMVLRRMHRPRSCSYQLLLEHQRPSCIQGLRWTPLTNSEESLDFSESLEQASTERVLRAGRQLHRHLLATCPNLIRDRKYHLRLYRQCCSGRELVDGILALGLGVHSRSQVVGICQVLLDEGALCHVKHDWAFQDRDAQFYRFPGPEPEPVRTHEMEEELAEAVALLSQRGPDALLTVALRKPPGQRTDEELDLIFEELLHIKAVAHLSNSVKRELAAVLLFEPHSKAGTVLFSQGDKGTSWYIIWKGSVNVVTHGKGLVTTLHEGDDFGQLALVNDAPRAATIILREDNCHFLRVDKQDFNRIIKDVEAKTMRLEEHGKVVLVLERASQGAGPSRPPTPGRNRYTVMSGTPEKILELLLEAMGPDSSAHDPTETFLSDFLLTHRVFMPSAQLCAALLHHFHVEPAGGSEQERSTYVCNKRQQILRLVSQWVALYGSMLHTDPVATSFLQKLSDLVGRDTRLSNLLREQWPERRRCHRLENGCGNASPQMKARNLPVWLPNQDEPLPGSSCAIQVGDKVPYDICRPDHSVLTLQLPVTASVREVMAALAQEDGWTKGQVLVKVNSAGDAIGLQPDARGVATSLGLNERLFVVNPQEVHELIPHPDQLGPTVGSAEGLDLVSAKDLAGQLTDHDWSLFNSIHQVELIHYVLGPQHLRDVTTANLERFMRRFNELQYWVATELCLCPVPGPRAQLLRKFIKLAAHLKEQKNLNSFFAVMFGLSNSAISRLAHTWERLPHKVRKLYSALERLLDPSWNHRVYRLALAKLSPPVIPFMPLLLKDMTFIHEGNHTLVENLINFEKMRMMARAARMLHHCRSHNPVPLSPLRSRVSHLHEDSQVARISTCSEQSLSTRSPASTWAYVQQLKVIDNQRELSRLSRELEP
Sequence of Nuclear receptor subfamily 1 group I member 3 (Homo sapiens) (Q14994 whole entry, looked up): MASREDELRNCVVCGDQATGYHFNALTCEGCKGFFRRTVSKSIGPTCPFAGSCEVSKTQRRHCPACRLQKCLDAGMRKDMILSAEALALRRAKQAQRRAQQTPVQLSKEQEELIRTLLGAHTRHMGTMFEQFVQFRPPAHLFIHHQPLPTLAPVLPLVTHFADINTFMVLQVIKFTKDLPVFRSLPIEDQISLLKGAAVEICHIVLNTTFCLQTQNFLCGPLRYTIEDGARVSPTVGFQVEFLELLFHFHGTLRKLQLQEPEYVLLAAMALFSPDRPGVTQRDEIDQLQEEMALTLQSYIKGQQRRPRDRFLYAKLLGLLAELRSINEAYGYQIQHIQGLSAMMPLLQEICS

Compound: N[C@H]1C[C@H]1c1ccc(-c2cccc(O)c2)cc1
- Potency [1]: inactive
- Potency [2]: inactive
- outcome [3]: inactive
- outcome [4]: inactive

Compound: CC(C)(C)NC(=O)[C@@H]1C[C@@H]2CCCC[C@@H]2CN1C[C@@H](O)[C@H](Cc1ccccc1)NC(=O)[C@H](CC(N)=O)NC(=O)c1ccc2ccccc2n1
- outcome [5]: inactive
- outcome [6]: inactive
- Potency [7]: inactive
- outcome [8]: inactive

Compound: CC(C)C(=O)OCC(=O)[C@@]12O[C@H](C3CCCCC3)O[C@@H]1C[C@H]1[C@@H]3CCC4=CC(=O)C=C[C@]4(C)[C@H]3[C@@H](O)C[C@@]12C
- Potency [2]: 20.9 nM (active)

Compound: CC1=C(/C=C/C(C)=C/C=C/C(C)=C/CO)C(C)(C)CCC1
- outcome [9]: inactive
- outcome [10]: inactive
- outcome [11]: inactive
- outcome [12]: inactive

Compound: CCCOc1ccn2c(C(C)=O)cc(-c3ccccc3S(C)(=O)=O)c2c1
- Potency [2]: 18600 nM (active)

Compound: Nc1c(Br)cc(Br)cc1CNC1CCC(O)CC1 (stereo unspecified)
- Potency [2]: inactive

Compound: CCC(=O)O[C@]1(C(=O)CCl)[C@@H](C)C[C@H]2[C@@H]3C[C@H](F)C4=CC(=O)C=C[C@]4(C)[C@@]3(F)[C@@H](O)C[C@@]21C
- Potency [2]: inactive

Compound: OC[C@H]1O[C@@H](Oc2cc(O)cc(/C=C/c3ccc(O)cc3)c2)[C@H](O)[C@@H](O)[C@@H]1O
- outcome [3]: inactive

Compound: C[C@@H]1CC[C@]2(C)C3(C)CC[C@@]2(OC3=O)[C@@]12C[C@H](c1ccoc1)OC2=O
- Potency [2]: inactive

Compound: O=C(O[C@@H]1O[C@H](CO)[C@@H](O)[C@H](O)[C@H]1O)c1c(O)cc(O)cc1/C=C/c1ccccc1
- Potency [2]: inactive
- activity [13]: -66.4%
- activity change, negative = inhibition [14]: 2.61% [at 29.8 µM]
- activity [15]: -2.64%
- activity [16]: -9.3%

Compound: COc1cc(/C=C/c2cc(O)cc(O[C@@H]3O[C@H](CO)[C@@H](O)[C@H](O)[C@H]3O)c2)ccc1O
- activity [13]: -45%
- activity change, negative = inhibition [14]: 0.569% [at 29.8 µM]
- activity [15]: -2.24%
- activity [16]: 1.65%

Compound: C[C@H]1[C@H](C)CC[C@]2(C(=O)O)CC[C@]3(C)C(=CC[C@@H]4[C@@]5(C)C[C@@H](O)[C@H](O)[C@@](C)(CO)[C@@H]5CC[C@]43C)[C@H]12
- Potency [1]: inactive
- Potency [2]: inactive
- outcome [9]: inactive
- outcome [10]: inactive
- outcome [17]: inactive
- outcome [11]: inactive
- outcome [12]: inactive

Compound: CC(CO[C@@H]1O[C@H](COC(=O)/C=C/c2ccc(O)c(O)c2)[C@@H](O)[C@H](O)[C@H]1O)C1(O)COC(=O)C1 (stereo partly specified)
- Potency [2]: inactive

Compound: CCN(c1cc(C#CCN2CCOCC2)cc(C(=O)NCc2c(C)cc(C)[nH]c2=O)c1C)C1CCC(N(C)CCOC)CC1 (stereo unspecified)
- Potency [1]: inactive
- Potency [2]: inactive
- activity [13]: 15%
- activity change, negative = inhibition [14]: 3.71%
- activity [15]: -20.4%
- activity [16]: 4.61%

Compound: CC1CC(O)C2(C)C(C(=O)O)=CCCC2C1(C)CCc1ccoc1 (stereo unspecified)
- Potency [1]: inactive
- Potency [2]: inactive
- activity [13]: -89.3%
- activity change, negative = inhibition [14]: 2.37%
- activity [15]: 2.05%
- activity [16]: 2.03%

Compound: OC1COC(OCC2OC(OCCc3ccccc3)C(O)C(O)C2O)C(O)C1O (stereo unspecified)
- Potency [1]: inactive
- Potency [2]: inactive
- activity [13]: -64.8%
- activity change, negative = inhibition [14]: 0% [at 29.8 µM]
- activity [15]: 0%
- activity [16]: 0%

Compound: O=C(O)C[C@H](O)C[C@H](O)/C=C/c1c(C2CC2)nc2ccccc2c1-c1ccc(F)cc1
- Potency [1]: 1.83 µM (active) and 1.18 µM (active)
- Potency [2]: 1.83 µM (active) and 934 nM (active)
- outcome [3]: inactive

Compound: CC1(C)O[C@@]2(C)CC[C@@H]1C[C@@H]2OC1OC(CO)C(O)C(O)C1O (stereo partly specified)
- Potency [1]: inactive
- Potency [2]: inactive
- activity [13]: -67.5%
- activity change, negative = inhibition [14]: 2.82%
- activity [15]: 4.92%
- activity [16]: 0.858%

Compound: COc1cc(C2OCC3C(c4ccc(OC5OC(CO)C(O)C(O)C5O)c(OC)c4)OCC23)ccc1O (stereo unspecified)
- Potency [2]: inactive

Compound: CC(Cc1ccc(O)c(O)c1)C(C)Cc1ccc(O)c(O)c1 (stereo unspecified)
- Potency [18]: 31.4 µM (active)
- outcome [5]: inactive
- outcome [6]: inactive
- Potency [7]: 55.5 µM (active)

Compound: CCOc1nc2cccc(C(=O)O)c2n1Cc1ccc(-c2ccccc2-c2noc(=O)[nH]2)cc1
- Potency [1]: inactive
- Potency [2]: inactive
- outcome [3]: inactive
- outcome [4]: inactive
